Results reported in PubChem BioAssay (NCATS).
Results filed as inconclusive are left out. Unmarked numbers belong to inactive results. Calls of active or inactive are those of the source. Calls follow the shape of the dose curve; as a rule, active = well fitted curve in the direction sought with a large enough effect; inconclusive = small, poorly fitted or top-dose-only effect, or another doubt; inactive = no such curve, though single readings can be large; an effect the other way counts as inactive or inconclusive.

Target: ATP-dependent 6-phosphofructokinase (Trypanosoma brucei brucei) (UniProt O15648)
Test: qHTS Assay to Find Inhibitors of T. brucei phosphofructokinase: hit validation (AID 492961);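 also: luminescence reports ADP formed as PFK phosphorylates fructose-6-phosphate with ATP; % is scaled to controls: 0 for no effect and ±100 for the full control effect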
Settings: T. brucei PFK, ADP-Glo luminescence; series mostly up to 51.4 µM; activity change, negative = inhibition: at the top concentration
In short: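 PFK 1.25 nM, F6P 0.5 mM, ATP 0.1 mM, MgCl2 5 mM, 0.1 M TEA pH 8.0, Tween20 0.01%, BSA 0.1%; 45 min RT. ADP-Glo two-step detection, luminescence. qHTS titration; curve fitting with curve-class categorization.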

Sequence of ATP-dependent 6-phosphofructokinase (Trypanosoma brucei brucei) (O15648 whole entry, looked up): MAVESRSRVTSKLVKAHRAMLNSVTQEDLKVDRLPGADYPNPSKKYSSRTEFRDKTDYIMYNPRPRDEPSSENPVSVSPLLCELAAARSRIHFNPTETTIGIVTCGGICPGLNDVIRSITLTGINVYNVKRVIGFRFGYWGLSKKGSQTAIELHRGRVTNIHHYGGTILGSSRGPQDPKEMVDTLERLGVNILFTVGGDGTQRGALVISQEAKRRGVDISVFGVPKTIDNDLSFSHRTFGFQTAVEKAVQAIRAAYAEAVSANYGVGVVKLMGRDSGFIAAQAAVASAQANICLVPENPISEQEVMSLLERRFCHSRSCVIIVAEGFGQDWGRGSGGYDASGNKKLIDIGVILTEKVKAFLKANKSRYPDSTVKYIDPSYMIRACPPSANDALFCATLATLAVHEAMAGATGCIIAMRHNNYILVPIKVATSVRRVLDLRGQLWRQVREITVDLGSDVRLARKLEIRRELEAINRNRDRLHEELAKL

| SMILES | activity change, negative = inhibition [%] | outcome |
| --- | --- | --- |
| O=C(O)/C=C/C(O)c1ccc(Cl)cc1 (stereo not given) | -3.17 | – |
| CN1[C@@H](CC(=O)c2ccccc2)CCC[C@H]1C[C@H](O)c1ccccc1 | 0 | – |
| CC(C(=O)O)c1ccc2c(c1)[nH]c1ccc(Cl)cc12 (stereo not given) | 8.91 | – |
| CCC1C(=O)OCC1Cc1cncn1C (stereo not given) | 10.4 | – |
| C=CCCCCCCCCC(=O)O | -4.77 | – |
| Cc1ccccc1CNc1ncnc2c1ncn2C1OC(CO)C(O)C1O (stereo not given) | -0.59 | – |
| N=c1ccn2c(n1)O[C@H]1[C@H](O)[C@@H](CO)O[C@H]12 | -0.878 | – |
| CN1[C@@H]2CC[C@H]1CC(OC(c1ccccc1)c1ccccc1)C2 (stereo not given in full) | – | inactive |
| CC1OC1P(=O)(O)O (stereo not given) | 1.09 | – |
| COC(=O)C1=C(C)NC(C)=C(C(=O)OCC(C)C)C1c1ccccc1[N+](=O)[O-] (stereo not given) | -4.82 | – |
| O=c1[nH]c2ccccc2n1CCCN1CCN(C(c2ccccc2)c2ccccc2)CC1 | -7.67 | – |
| O=C(O)COc1ccc(C(=O)c2cccs2)c(Cl)c1Cl | – | inactive |
| Nc1cc(-c2ccncc2)c[nH]c1=O | 0.773 | – |

System: not listed separately
Test: Validation screen for small molecules that induce genotoxicity in human embryonic kidney (HEK293T) cells expressing luciferase-tagged ELG1 (AID 493106); also: 0% is about no effect
Settings: luminescence; series mostly up to 46.1 µM; activity change, positive = ELG1 induction: at the top concentration
In short: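 Cells were dispensed at 2,000 per well, then 23 nL compound or DMSO was pinned in. After 16 hr at 37 °C and 5% CO2, ONE-Glo reagent was added. Luciferase activity was measured following 30 min at room temperature.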

| SMILES | activity change, positive = ELG1 induction [%] | Potency |
| --- | --- | --- |
| O=C(O)/C=C/C(O)c1ccc(Cl)cc1 (stereo not given) | -6.77 | – |
| C[C@@H](CN1CCC(Cc2ccccc2)CC1)[C@@H](O)c1ccc(O)cc1 | -13.2 | – |
| NC(=O)C(=O)O | -3.01 | – |
| CNCC[C@H](Oc1ccc(C(F)(F)F)cc1)c1ccccc1 | -11.8 | – |
| CC(=O)SCC[N+](C)(C)C | -6.56 | – |
| CN1[C@@H](CC(=O)c2ccccc2)CCC[C@H]1C[C@H](O)c1ccccc1 | -6.26 | – |
| CN1C2CCC1CC(OC(=O)C(O)c1ccccc1)C2 (stereo not given) | -3.76 | – |
| Cc1ccc(C(=O)O[C@H](C(=O)O)[C@@H](OC(=O)c2ccc(C)cc2)C(=O)O)cc1 (tested in a mixture with another compound) | -3.46 | – |
| O=Nc1ccc2oc(=O)ccc2c1 | 1.59 | – |
| N=C(N)SCCc1ccc(CCSC(=N)N)cc1 | 0.933 | – |
| C=CC(N)CCC(=O)O (stereo not given) | -5.18 | – |
| CCCCCCCCCCCCCCCCCCNC(=O)OCC(COP(=O)([O-])OCC[n+]1ccsc1)OC (stereo not given) | -9.18 | – |
| COc1cccc(OC)c1OCCNCC1COc2ccccc2O1 (stereo not given) | -14.1 | – |
| CC(C)NC[C@H](O)COc1cccc2[nH]ccc12 | -4.72 | – |
| CCC1C(=O)OCC1Cc1cncn1C (stereo not given) | – | inactive |
| NC(CCCP(=O)(O)O)C(=O)O (stereo not given) | -5.33 | – |

| SMILES | activity change, positive = ELG1 induction [%] | Potency |
| --- | --- | --- |
| O=C(O)c1cc(=O)c2ccccc2[nH]1 | -5.33 | – |
| O=C(O)CC[C@@H](C(=O)O)N1C(=O)c2ccccc2C1=O | -1.99 | – |
| N=c1ccn2c(n1)O[C@H]1[C@H](O)[C@@H](CO)O[C@H]12 | -3.97 | – |
| CC(C)(C=O)Cc1cc(C(C)(C)C)c(O)c(C(C)(C)C)c1 | -7.1 | – |
| CC1OC1P(=O)(O)O (stereo not given) | -4.94 | – |
| CCCCC/C=C\CC(O)/C=C/c1cccc(CC(O)CCCCO)n1 (stereo not given) | -8.1 | – |
| O=c1[nH]c2cc([N+](=O)[O-])c([N+](=O)[O-])cc2[nH]c1=O | -3.25 | – |
| CN(C)c1nc2c(Br)c(Br)c(Br)c(Br)c2[nH]1 | -24.7 | – |
| NCCNC(=O)c1ncsc1-c1cccc(F)c1 | -8.52 | – |
| CCCCCCCCCCCCCCCC(=O)OC(CC(=O)O)C[N+](C)(C)C (stereo not given) | -0.0602 | – |
| C[N+](C)(CCCCCC[N+](C)(C)CCCN1C(=O)c2cccc3cccc(c23)C1=O)CCCN1C(=O)c2cccc3cccc(c23)C1=O | -5.06 | – |
| NCCSSCCN | -2.2 | – |
| CN(C)C(N)=NCCC[C@H](N)C(=O)O | -1.35 | – |
| Fc1ccc(C(OCCCc2cnc[nH]2)c2ccc(F)cc2)cc1 | -17.2 | – |
| O=C(O)c1cc(=O)c2c(Cl)cc(Cl)cc2[nH]1 | -5.75 | – |
| CN(C)CCC(c1ccc(Cl)cc1)c1ccccn1 (stereo not given) | -4.03 | – |
